Source: PubChem BioAssay AID1159580 (chemical genetic matrix, 2015)
Where “and” joins values, the source holds several entries; their conditions need not be identical. Equal entries are not always repeated. Among all 5,500 compounds or so, about 2,000 (36%) were called active. About 18% were inconclusive and are not listed. Rule as the data show it: active = normalized growth mostly below about 0.91 (no sharp cut-off); inconclusive = no clear call, values can overlap the other calls; inactive = mostly above about 0.92. This is one part of the list.

Experiment: chemical genetic growth profiling, strain panel (AID 1159580);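 also: tested at 20 µM; growth read once vehicle control cultures reached saturation at 30 °C; 1 = growth at the plate median or of vehicle wells; lower values mean less growth of the strain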
Settings: growth OD

Measured: normalized growth

O=C(O)c1cc([N+](=O)[O-])ccc1NCCCc1ccccc1
active: S. cerevisiae deletion strains, locus YDL185W, strain tfp1, active compounds read low 0.868 | S. cerevisiae deletion strains, locus YER155C, strain BEM2, active compounds read low 0.915 | S. cerevisiae deletion strains, locus YGL078C, strain dbp3, active compounds read low 0.895 | S. cerevisiae deletion strains, locus YHR094C, strain hxt1, active compounds read low 0.921 | S. cerevisiae deletion strains, locus YIL125W, strain kgd1, active compounds read low 0.861 | S. cerevisiae deletion strains, locus YIR030C, strain dcg1, active compounds read low 0.918 | S. cerevisiae deletion strains, locus YKL009W, strain mrt4, active compounds read low 0.707 | S. cerevisiae deletion strains, locus YKL068W, active compounds read low 0.873 | S. cerevisiae deletion strains, locus YKL085W, strain MDH1 (second series), active compounds read low 0.848 | S. cerevisiae deletion strains, locus YKL085W, strain MDH1, active compounds read low 0.848 | S. cerevisiae deletion strains, locus YMR078C, strain ctf18, active compounds read low 0.903 | S. cerevisiae deletion strains, locus YNL250W, strain rad50, active compounds read low 0.851 | S. cerevisiae deletion strains, locus YNL271C, strain bni1, active compounds read low 0.874 | S. cerevisiae deletion strains, locus YNL298W, strain CLA4, active compounds read low 0.753 | S. cerevisiae deletion strains, locus YOL147C, strain pex11, active compounds read low 0.931 | S. cerevisiae deletion strains, locus YPR119W, strain clb2, active compounds read low 0.924 | S. cerevisiae deletion strains, locus YPR141C, strain kar3, active compounds read low 0.872
inactive: S. cerevisiae deletion strains, locus YAL013W, strain DEP1, active compounds read low 0.994 | S. cerevisiae deletion strains, locus YAL040C, strain CLN3, active compounds read low 0.958 | S. cerevisiae deletion strains, locus YBR021W, strain FUR4, active compounds read low 0.892 | S. cerevisiae deletion strains, locus YBR229C, strain ROT2, active compounds read low 0.959 | S. cerevisiae deletion strains, locus YCL029C, strain bik1, active compounds read low 0.931 | S. cerevisiae deletion strains, locus YCL061C, strain MRC1 (second series), active compounds read low 1.01 | S. cerevisiae deletion strains, locus YDL035C, strain GPR1, active compounds read low 0.953 | S. cerevisiae deletion strains, locus YDL074C, strain BRE1, active compounds read low 0.972 | S. cerevisiae deletion strains, locus YDL101C, strain DUN1, active compounds read low 0.984 | S. cerevisiae deletion strains, locus YDL134C, strain PPH21, active compounds read low 0.966 | S. cerevisiae deletion strains, locus YDL192W, strain arf1, active compounds read low 0.941 | S. cerevisiae deletion strains, locus YDR101C, strain arx1, active compounds read low 0.933 | S. cerevisiae deletion strains, locus YDR150W, strain NUM1, active compounds read low 1.01 | S. cerevisiae deletion strains, locus YDR162C, strain NBP2, active compounds read low 0.953 | S. cerevisiae deletion strains, locus YDR318W, strain mcm21, active compounds read low 0.939 | S. cerevisiae deletion strains, locus YDR363W, strain ESC2, active compounds read low 0.987 | S. cerevisiae deletion strains, locus YDR388W, active compounds read low 0.928 | S. cerevisiae deletion strains, locus YDR502C, strain sam2, active compounds read low 0.94 | S. cerevisiae deletion strains, locus YEL061C, strain CIN8, active compounds read low 0.97 | S. cerevisiae deletion strains, locus YER002W, strain NOP16, active compounds read low 0.954 | S. cerevisiae deletion strains, locus YER110C, active compounds read low 0.932 | S. cerevisiae deletion strains, locus YER167W, strain BCK2, active compounds read low 0.943 | S. cerevisiae deletion strains, locus YGL086W, strain mad1, active compounds read low 0.985 | S. cerevisiae deletion strains, locus YGL248W, strain PDE1, active compounds read low 0.984 | S. cerevisiae deletion strains, locus YGR078C, strain PAC10, active compounds read low 0.986 | S. cerevisiae deletion strains, locus YGR135W, strain pre9, active compounds read low 0.933 | S. cerevisiae deletion strains, locus YGR252W, strain gcn5, active compounds read low 0.893 | S. cerevisiae deletion strains, locus YHR030C, strain SLT2, active compounds read low 0.941 | S. cerevisiae deletion strains, locus YHR079C, strain IRE1 (second series), active compounds read low 0.934 | S. cerevisiae deletion strains, locus YHR129C, strain ARP1, active compounds read low 0.952 | S. cerevisiae deletion strains, locus YHR200W, strain rpn10, active compounds read low 0.922 | S. cerevisiae deletion strains, locus YIL066C, strain RNR3, active compounds read low 0.983 | S. cerevisiae deletion strains, locus YIL073C, strain SPO22, active compounds read low 0.829 | S. cerevisiae deletion strains, locus YJL095W, strain BCK1, active compounds read low 1.01 | S. cerevisiae deletion strains, locus YJL134W, strain LCB3, active compounds read low 0.944 | S. cerevisiae deletion strains, locus YJL168C, strain set2, active compounds read low 0.94 | S. cerevisiae deletion strains, locus YJL187C, strain SWE1 (second series), active compounds read low 0.996 | S. cerevisiae deletion strains, locus YJR043C, strain POL32, active compounds read low 0.987 | S. cerevisiae deletion strains, locus YJR075W, strain HOC1, active compounds read low 1 | S. cerevisiae deletion strains, locus YKL190W, strain CNB1, active compounds read low 0.967 | S. cerevisiae deletion strains, locus YKR001C, strain vps1, active compounds read low 0.934 | S. cerevisiae deletion strains, locus YLR039C, strain RIC1, active compounds read low 0.973 | S. cerevisiae deletion strains, locus YLR058C, strain SHM2, active compounds read low 0.964 | S. cerevisiae deletion strains, locus YLR102C, strain apc9, active compounds read low 0.93 | S. cerevisiae deletion strains, locus YLR262C, strain YPT6, active compounds read low 0.933 | S. cerevisiae deletion strains, locus YLR268W, strain sec22, active compounds read low 0.957 | S. cerevisiae deletion strains, locus YLR330W, strain CHS5, active compounds read low 0.927 | S. cerevisiae deletion strains, locus YLR342W, strain FKS1 (second series), active compounds read low 0.952 | S. cerevisiae deletion strains, locus YLR371W, strain rom2, active compounds read low 0.951 | S. cerevisiae deletion strains, locus YLR418C, strain cdc73, active compounds read low 0.901 | S. cerevisiae deletion strains, locus YML016C, strain PPZ1, active compounds read low 0.958 | S. cerevisiae deletion strains, locus YML032C, strain rad52, active compounds read low 0.968 | S. cerevisiae deletion strains, locus YML124C, strain tub3, active compounds read low 0.935 | S. cerevisiae deletion strains, locus YMR223W, strain ubp8, active compounds read low 0.945 | S. cerevisiae deletion strains, locus YMR263W, strain SAP30, active compounds read low 1.01 | S. cerevisiae deletion strains, locus YMR307W, strain GAS1, active compounds read low 0.945 | S. cerevisiae deletion strains, locus YNL067W, strain RPL9B, active compounds read low 0.998 | S. cerevisiae deletion strains, locus YNL128W, strain TEP1, active compounds read low 0.974 | S. cerevisiae deletion strains, locus YNL153C, strain GIM3, active compounds read low 1.03 and 0.971 | S. cerevisiae deletion strains, locus YNL175C, strain NOP13, active compounds read low 0.95 | S. cerevisiae deletion strains, locus YNL197C, strain WHI3, active compounds read low 0.949 | S. cerevisiae deletion strains, locus YNL224C, strain SQS1, active compounds read low 0.945 | S. cerevisiae deletion strains, locus YNL233W, strain BNI4, active compounds read low 1 | S. cerevisiae deletion strains, locus YNL307C, strain MCK1, active compounds read low 0.939 | S. cerevisiae deletion strains, locus YNL322C, strain KRE1, active compounds read low 0.968 | S. cerevisiae deletion strains, locus YNR052C, strain pop2, active compounds read low 0.949 | S. cerevisiae deletion strains, locus YOL006C, strain TOP1, active compounds read low 1.07 | S. cerevisiae deletion strains, locus YOL012C, strain htz1 0.889 | S. cerevisiae deletion strains, locus YOR061W, strain CKA2, active compounds read low 0.972 | S. cerevisiae deletion strains, locus YOR069W, strain VPS5, active compounds read low 0.958 | S. cerevisiae deletion strains, locus YOR083W, strain WHI5 (second series), active compounds read low 0.978 | S. cerevisiae deletion strains, locus YOR136W, strain idh2, active compounds read low 0.993 | S. cerevisiae deletion strains, locus YOR144C, strain elg1, active compounds read low 0.939 | S. cerevisiae deletion strains, locus YOR184W, strain ser1, active compounds read low 0.948 | S. cerevisiae deletion strains, locus YOR316C, strain cot1, active compounds read low 0.945 | S. cerevisiae deletion strains, locus YPL055C, strain LGE1, active compounds read low 1.01 and 1.02 | S. cerevisiae deletion strains, locus YPR163C, strain tif3, active compounds read low 0.925 | S. cerevisiae deletion strains, locus YPR167C, strain met16, active compounds read low 0.943 | S. cerevisiae deletion strains, strain wtn01, active compounds read low 0.967 | S. cerevisiae strains, strain wild type, active compounds read low 0.963
